HCV inh – inhibitors of hepatitis C virus infection | Potency, µM (series often up to 41.8 µM), inactives show at the top dose activity change, negative = inhibition, actives largely listed as inhibitors | 340,000 compounds, 3.4% hits | Huh7.5.1 HCVcc-Cre infection, luciferase reporter, 44 h
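Infectious HCVcc-Cre (~0.5 moi) was added to cells just after compound, with cells seeded 4 h earlier at 1,000 per well. Luciferase activity after 44 h culture reported infection; substrate was incubated 15 min at room temperature before reading.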
AMA1 RON2 block – disrupts binding of P. falciparum AMA1 to RON2; AlphaScreen AMA1-biotinylated RON2 peptide binding; Potency, µM (top dose mostly 58.2 µM), for inactives: top-dose activity change, negative = inhibition, hits mostly inhibitors; 360,000 compounds, 0.2% hits; AID 720542;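 also: 0% = vehicle wells and -100% = peptide control; nearly all actives have a fitted effect of over 45% in size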
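AMA1 (3D7) with his tag at 25 nM final met compounds first, then biotinylated RON2 peptide at 25 nM; detection used donor plus acceptor beads, 10 µg/mL apiece, read by AlphaScreen after 30 min at room temperature.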
Pf growth 96h – P. falciparum growth inhibition at 96 hours. AID 504834. 320,000 compounds, 6.9% hits. P. falciparum luciferase reporter growth, 96 h. Potency, µM (highest dose often 28.7 µM), without a hit: top-dose activity change, negative = inhibition, hits mostly inhibitors
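Readout is luminescence from an integrated firefly luciferase in P. falciparum. Red cells, 2% hematocrit and 0.05% parasitemia final, were cultured with compound through two parasite generations (96 hours) at 37 C, 5% CO2.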
Pf growth 48h – P. falciparum growth inhibition at 48 hours (one generation). P. falciparum luciferase growth in erythrocytes, 48 h. Potency, µM (highest dose often 28.7 µM), for inactives: top-dose activity change, negative = inhibition, actives largely listed as inhibitors. 310,000 compounds, 5.9% hits
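Parasite viability was followed by luminescence of a genomically integrated firefly luciferase. Cultures held 0.1% parasitemia at 2% hematocrit (final), incubated under 5% CO2 at 37 C.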
AmpC detergent – AmpC beta-lactamase inhibition with detergent present | P00811 | AmpC hydrolysis of nitrocefin, absorbance 480 nm, 0.01% Triton | Potency, µM (highest dose often 114 µM), for inactives: at the highest dose activity change, negative = inhibition, actives largely listed as inhibitors | 370,000 compounds, 0.041% hits | AID 485294;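 also: 0% = no-compound wells and -100% = no-enzyme wells; nearly all actives have a fitted effect of over 25% in size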
Target sequence (P00811 whole entry, looked up): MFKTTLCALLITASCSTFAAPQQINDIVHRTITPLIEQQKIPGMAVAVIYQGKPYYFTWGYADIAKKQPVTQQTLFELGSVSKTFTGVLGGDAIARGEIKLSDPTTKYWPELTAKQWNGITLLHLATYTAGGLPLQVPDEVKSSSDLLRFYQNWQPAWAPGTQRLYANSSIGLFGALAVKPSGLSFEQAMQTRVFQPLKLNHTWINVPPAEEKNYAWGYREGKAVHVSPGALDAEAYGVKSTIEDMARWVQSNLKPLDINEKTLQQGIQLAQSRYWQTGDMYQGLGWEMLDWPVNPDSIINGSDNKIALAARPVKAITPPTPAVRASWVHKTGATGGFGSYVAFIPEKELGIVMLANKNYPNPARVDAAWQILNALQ
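AmpC (5.3 nM in the dispensed reagent) in 20 mM phosphate pH 7.0 with 0.01% (detergent screen) or 0.0001% Triton X-100 was preincubated with compounds for 15 min at room temperature. Nitrocefin was then added from an 800 uM solution, and hydrolysis was followed at 480 nm.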
AmpC inh no detg – inhibitors of E. coli AmpC beta-lactamase without detergent; Potency, µM (series often up to 57.1 µM), for the others: at the highest dose activity change, negative = inhibition, most hits filed as inhibitors; P00811; AID 485341; 330,000 compounds, 0.52% hits; AmpC nitrocefin hydrolysis, absorbance 480 nm, 0.0001% Triton;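 also: plate controls were no compound for no effect and no enzyme for full effect; nearly all actives have a fitted effect of over 20% in size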
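AmpC (5.3 nM in the dispensed reagent) in 20 mM phosphate pH 7.0 with 0.01% (detergent screen) or 0.0001% Triton X-100 was preincubated with compounds for 15 min at room temperature. Nitrocefin was then added from an 800 uM solution, and hydrolysis was followed at 480 nm.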
The depositor's hits bear a star; ? = inconclusive; . = no result given; [ ] = another dose, or the depositor's remark. Most compounds without a hit are left out; they make up all but 11% or so of the library. Calls follow the shape of the dose curve; as a rule, active = well fitted curve in the direction sought with a large enough effect; inconclusive = small, poorly fitted or top-dose-only effect, or another doubt; inactive = no such curve, though single readings can be large; an effect the other way counts as inactive or inconclusive. Unless noted, % is scaled to controls: 0 for no effect and ±100 for the full control effect; potency is read from the fitted curve at half-maximal effect.

SMILES	HCV inh	AMA1 RON2 block	Pf growth 96h	Pf growth 48h	AmpC detergent	AmpC inh no detg
COc1ccccc1-c1ccc(NC2CCCCC2)nn1	22.4µM*	-2.2%	80.7%	122.1%	-7.4%	-14.9%
COc1cccc(NC(=O)CN(C)C(=O)c2ccc(-c3ccccc3Cl)o2)c1	?	-19.5%	?	0.294µM*	5.2%	-1.4%
CCOC(=O)c1cccc(NS(=O)(=O)c2c(C)nc3sc(C)cn3c2=O)c1	.	.	.	.	-1.7%	.
Cc1ccc(O)c(Cn2nnc3ccccc32)c1	?	-1.5%	?	10.4µM*	?	-30.9%
CCOc1ccc(CNC(=O)Cn2nc(C)c3nn(-c4ccc(Cl)cc4)c(C)c3c2=O)cc1OC	.	.	.	.	18.4%	.
COc1ccc(NC(=O)c2[nH]c(C)c(C(C)=O)c2C)cc1Cl	?	-6.0%	-21.3%	?	-1.4%	-32.4%
O=C(Nc1ccc(S(=O)(=O)NCc2cccnc2)cc1)c1ccccc1Cl	8.91µM*	-6.2%	117.1%	1.0%	?	-2.2%
COc1ccc(Nc2nc(Nc3ccc(OC)cc3OC)nc(N3CCOCC3)n2)c(OC)c1	.	.	.	.	-11.4%	.
COc1cc(/C=N/Nc2cccc(C)c2)cc(Br)c1O	-26.8%	-3.0%	?	?	-1.5%	31.6µM*
CCOC(=O)Cc1csc(NC(=O)CCC(=O)O)n1	14.5%	5.5%	-0.9%	-13.9%	-2.0%	3.2%
CC(C)CCn1c(SCc2c(F)cccc2Cl)nc2ccsc2c1=O	.	.	.	.	5.0%	.
Cc1cc(NC(=O)c2cc(-c3ccccc3C)nc3ccccc23)no1	-6.2%	8.5%	?	?	?	-23.9%
O=C(Nc1ccccc1N1CCOCC1)c1ccc(Cl)c(S(=O)(=O)N2CCCC2)c1	?	-0.1%	?	?	-0.5%	-18.5%
CCCCC[C@H](O)/C=C\[C@@H]1[C@H](O)CC(=O)[C@@H]1CCCCCCC(=O)O	.	.	5.1µM*	?	.	.
O=C(CSc1ccc(-c2cccs2)nn1)NCCc1ccccc1	-16.0%	-7.4%	2.94µM*	8.4%	-1.7%	-26.2%
CCCn1c(=N)n(CC(O)COc2ccc(C)cc2)c2ccccc21 (stereo unspecified)	?	-1.4%	5.22µM*	2.08µM*	5.9%	2.4%
COc1ccc2nc(NC(=O)c3cc(S(=O)(=O)N4CCOCC4)ccc3C)sc2c1	22.4µM*	-1.1%	.	-6.2%	-1.7%	39.5%
Cc1[nH]n(-c2ccc(Cl)c(Cl)c2)c(=O)c1CCO	2.7%	6.6%	?	?	-4.2%	40.4%
Cc1ccccc1NC(=O)c1ccc(NC(=O)C2CC(=O)OC23CCCCC3)cc1 (stereo unspecified)	4.3%	-16.7%	27.0%	13.1µM*	-9.8%	-17.8%
Cc1ccc(-c2nc3ncccn3c2Nc2ccc3c(c2)OCCO3)cc1	3.8%	-3.1%	11.7µM*	.	13.3%	-4.0%
Cc1ccc(S(=O)(=O)/N=C2\C=C(Nc3ccc(O)cc3)C(=O)c3ccccc32)cc1	6.31µM*	20µM*	.	.	.	-13.5%
N#Cc1nc(-c2ccccc2F)oc1NCCN1CCOCC1	-5.2%	10.3%	9.28µM*	.	-7.7%	-6.9%
CCc1ccc2[nH]c3nc(SCCN4CCOCC4)nnc3c2c1	?	92.1%	9.28µM*	-27.3%	?	-20.8%
CCOC(=O)c1cc2c(=O)n3ccccc3nc2n(CCOC)c1=NC(=O)c1c(-c2ccccc2Cl)noc1C	.	.	.	.	6.2%	.
O=c1c(N2CCc3ccccc3C2)csc2ccc(F)cc12	.	.	.	.	17.4%	.
CCSc1ncc(Cl)c(C(=O)N(Cc2ccc(N(C)C)cc2)C2CCS(=O)(=O)C2)n1 (stereo unspecified)	-11.8%	?	8.6%	10.4µM*	3.2%	43.8%
